Sampled rows, rich in hits. Any-hit rate of the full collection: about 13%.
HCMV antiviral = human cytomegalovirus inhibition; HFF cells, HCMV-luciferase reporter, 72 h; stronger effect = lower value; activity change, negative = inhibition, % at 57.5 µM; 410,000 compounds, 4.5% hits; AID 1259415; in the data active = activity change below about -60%; inconclusive = no clear call, values can overlap the other calls; inactive = above about -39%
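Human foreskin fibroblasts infected with luciferase-reporter HCMV at MOI 1 PFU/cell, compounds at two doses. Luciferase measured 72 h post infection; normalized to buffer-only basal and Salinomycin (10uM) controls.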
HCV inhibitor = blocks hepatitis C virus. Huh7.5.1 HCVcc-Cre infection, luciferase reporter, 44 h. Potency, µM (titrated, usually from 41.8 µM), inactives show at the top dose activity change, negative = inhibition, most hits filed as inhibitors. 340,000 compounds, 3.4% hits; also: potency is read from the fitted curve at half-maximal effect
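Reporter virus HCVcc-Cre (~0.5 moi) infects cells exposed to compound; seeding density 1,000 cells/well with 4 h settling beforehand. Luminescence, 15 sec read, taken 44 h post-infection following a 15 min RT substrate incubation.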
Pf growth 96h = inhibits malaria parasite growth, 96 h; 320,000 compounds, 6.9% hits; Potency, µM (highest dose often 28.7 µM), for inactives: at the top dose activity change, negative = inhibition, usual class: inhibitors; AID 504834; P. falciparum luciferase reporter growth, 96 h; also: potency is read from the fitted curve at half-maximal effect
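96 h incubation, 37 C, 5% CO2, of luciferase-reporter P. falciparum-infected RBCs (2% hematocrit, 0.05% parasitemia final) with test compounds; endpoint luminescence.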
Pf growth 48h = inhibits P. falciparum growth in the first generation, 48 h; P. falciparum luciferase growth in erythrocytes, 48 h; Potency, µM (series often up to 28.7 µM), for the others: at the highest dose activity change, negative = inhibition, most hits filed as inhibitors; 310,000 compounds, 5.9% hits; AID 504832; also: potency is read from the fitted curve at half-maximal effect
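Here the parasites carry a stable luciferase gene and grow inside erythrocytes in Albumax-based RPMI medium with compound for one erythrocytic cycle. Activity is scored as loss of luminescent signal.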
Active calls of the source: *; ? = inconclusive; . = no result given; + = active, no number; ! = not active in a repeat; [ ] = another dose, or the depositor's remark. Unless noted, calls follow the shape of the dose curve; as a rule, active = well fitted inhibition curve with a large enough effect; inconclusive = small, poorly fitted or top-dose-only effect, or another doubt; inactive = no such curve, though single readings can be large or run the other way. % is scaled to controls: 0 for no effect and ±100 for the full control effect.

SMILES	HCMV antiviral	HCV inhibitor	Pf growth 96h	Pf growth 48h
O=C(/C=C/Nc1ccccc1Oc1ccccc1)c1ccco1	-28.4	?	?	10.4µM*
CCOc1ccc(CCNC(=O)COC(=O)c2ccncc2)cc1OCC	2.3	18.6%	.	.
COCCCNC(=O)COc1ccc2oc3c(c2c1)CCCC3	-1.3	-12.0%	-5.1%	0.2%
COc1ccccc1C(=O)NC(=S)Nc1ccc(N2CCN(C(=O)c3ccco3)CC2)cc1	13.1	31.6µM*	5.0%	?
COc1ccc(N=Cc2ccc(-c3ccccc3)o2)cc1	3.3	-8.7%	11.7µM*	8.6%
O=C(Nc1sc2c(c1C(=O)NCc1cccnc1)CCCC2)c1cc(=O)c2ccccc2o1	2.1	.	.	.
CCCc1nc([N+](=O)[O-])c(S(=O)(=O)c2ccccc2)n1CC(C)C	-92.9*	?	11.7µM*	9.28µM*
Cc1cccc(/C=N/NC(=O)c2c(-c3ccccc3)noc2C)c1O	-112.8*	?	6.57µM*	9.28µM*
CCOC(=O)Nc1nc(-c2ccccc2)c(C(=O)c2ccc(Cl)cc2)s1	-67.4*	?	.	?
CC(C)C[C@@H]1NC(=O)[C@@H]2CSCCS(=O)(=O)N2C1=O	-15.9	.	.	.
COc1ccc(NS(=O)(=O)c2ccc3c(c2)oc(=O)n3C)c(OC)c1	-6.0	-5.9%	4.4%	.
Cc1cccc(NC(=O)C2C3CCCCC32)c1 (centres undefined)	22.2	5.0%	0.185µM*	-5.0%
CCCS(=O)(=O)N1CC(=O)N(c2ccccc2C)C(C)(C(=O)NC2CCCCC2)C1 (centres undefined)	0.0	.	.	.
Cc1ccc(OCC(=O)NNC(=O)C(C)Sc2ncnc3sc(C)c(C)c23)cc1 (centres undefined)	-18.5	0.2%	-16.8%	15.1%
Cc1ccc(C2CC(=O)n3nc(-c4cccc(C)c4)nc3S2)cc1 (centres undefined)	1.7	.	.	.
CCCCN(C)C(=O)CCCCn1c(=O)[nH]c2cc(OCC)c(OCC)cc2c1=O	50.1	-7.9%	?	10.4µM*
Clc1ccc(CN2C3=NCCN3c3ccccc32)cc1	13.3	12.6µM*	.	?
CCN(CC)C(=O)Cn1c(=O)n(CCc2ccccc2)c(=O)c2ccccc21	38.2	.	.	.
O=[N+]([O-])c1ccc(/C=N/N2CCN(c3ccncc3S(=O)(=O)N3CCCCC3)CC2)cc1	-34.1	11.6%	4.15µM*	?
CCOC(=O)C1=C(C)NC(C)=C(C(=O)OCC)C1C(=O)OCC(=O)N1CCc2ccccc21	-4.3	-11.3%	.	10.4µM*
COc1ccc(-n2ncc3c(NCCCOC(C)C)ncnc32)cc1	48.5	.	.	.
O=C(CSc1nc2c(cnn2-c2ccc(F)cc2)c(=O)[nH]1)N1N=C(c2cccs2)CC1c1ccc(F)cc1 (centres undefined)	-4.3	0.4%[8.37 µM]	9.28µM*	?
N#C/C(=C/c1ccc(N2CCCCCC2)o1)c1cccc(F)c1	-80.8*	?	.	-15.3%
Cc1ccc(C)c(NC(=O)COc2cccc3c2CCN(Cc2ccccc2C)C3=O)c1	-9.4	5.5%	10.4µM*	?
CCOC(=O)C1=C(CC)OC(N)=C(C#N)C1c1ccsc1 (centres undefined)	0.5	10.6%	13.1µM*	-6.7%
SMILES	HCMV antiviral	HCV inhibitor	Pf growth 96h	Pf growth 48h
CCCCCOc1ccc(Cn2c(=O)oc3ccc(C)cc32)cc1OC	8.7	.	.	.
CCc1ccc(CN2C(=O)c3ccccc3C2C(=O)NC2CCCCCC2)cc1 (centres undefined)	-11.7	.	.	.
COc1ccc(C2CC(=O)c3cc(-c4nc(-c5cccc([N+](=O)[O-])c5)cs4)c(=O)n(-c4ccc(C)c(C)c4)c3C2)cc1 (centres undefined)	4.4	.	.	.
CCOc1ccc(N(CC(=O)Nc2cccc(F)c2)S(=O)(=O)c2c(C)noc2C)cc1	-14.6	-16.6%	19.5%	.
Cc1cccc(C(=O)Nc2cc3c(cc2N2CCCCC2)n(C)c(=O)n3C)c1	18.7	.	.	.
Cc1cccc(N(CC(=O)NCCSCc2ccccc2)S(C)(=O)=O)c1C	12.2	-10.3%	-34.2%	-11.3%
c1ccc(-c2cnc(-c3ccccn3)nn2)cc1	34.8	0.501µM*	.	.
CC(C)n1ncc2c(C(=O)NCCc3ccc(F)cc3)cc(C3CC3)nc21	-35.5	?	?	9.28µM*
Cc1cccc(N(Cc2cc3ccc(C)cc3[nH]c2=O)C(=O)c2ccco2)c1	-22.4	?	10.4µM*	?
O=C(Nc1cccnc1)c1ccc([N+](=O)[O-])o1	-28.8	?	0.0%	?

Bioassay records deposited in PubChem BioAssay by National Center for Advancing Translational Sciences (NCATS).
